For part of these data: Potency and affinity values are given separately.
Experiments:
Parameters in all cases: scale not given: direction of the effect not stated beside the values
[1] = target: Protein translocase subunit SecA (Escherichia coli (strain K12)) (UniProt P10408); experiment: Assay to Identify E. coli SecA ATPase Inhibitors; format: functional; conditions: 30 µM
[2] = target: T1, Ubiquitin-activating enzyme e1, putative (Leishmania donovani (strain BPK282A1)) (UniProt E9BSI1); experiment: Leishmania donovani Ubiquitin Activating Enzyme (LdE1); format: functional; conditions: 30 µM
T1 sequence (whole entry): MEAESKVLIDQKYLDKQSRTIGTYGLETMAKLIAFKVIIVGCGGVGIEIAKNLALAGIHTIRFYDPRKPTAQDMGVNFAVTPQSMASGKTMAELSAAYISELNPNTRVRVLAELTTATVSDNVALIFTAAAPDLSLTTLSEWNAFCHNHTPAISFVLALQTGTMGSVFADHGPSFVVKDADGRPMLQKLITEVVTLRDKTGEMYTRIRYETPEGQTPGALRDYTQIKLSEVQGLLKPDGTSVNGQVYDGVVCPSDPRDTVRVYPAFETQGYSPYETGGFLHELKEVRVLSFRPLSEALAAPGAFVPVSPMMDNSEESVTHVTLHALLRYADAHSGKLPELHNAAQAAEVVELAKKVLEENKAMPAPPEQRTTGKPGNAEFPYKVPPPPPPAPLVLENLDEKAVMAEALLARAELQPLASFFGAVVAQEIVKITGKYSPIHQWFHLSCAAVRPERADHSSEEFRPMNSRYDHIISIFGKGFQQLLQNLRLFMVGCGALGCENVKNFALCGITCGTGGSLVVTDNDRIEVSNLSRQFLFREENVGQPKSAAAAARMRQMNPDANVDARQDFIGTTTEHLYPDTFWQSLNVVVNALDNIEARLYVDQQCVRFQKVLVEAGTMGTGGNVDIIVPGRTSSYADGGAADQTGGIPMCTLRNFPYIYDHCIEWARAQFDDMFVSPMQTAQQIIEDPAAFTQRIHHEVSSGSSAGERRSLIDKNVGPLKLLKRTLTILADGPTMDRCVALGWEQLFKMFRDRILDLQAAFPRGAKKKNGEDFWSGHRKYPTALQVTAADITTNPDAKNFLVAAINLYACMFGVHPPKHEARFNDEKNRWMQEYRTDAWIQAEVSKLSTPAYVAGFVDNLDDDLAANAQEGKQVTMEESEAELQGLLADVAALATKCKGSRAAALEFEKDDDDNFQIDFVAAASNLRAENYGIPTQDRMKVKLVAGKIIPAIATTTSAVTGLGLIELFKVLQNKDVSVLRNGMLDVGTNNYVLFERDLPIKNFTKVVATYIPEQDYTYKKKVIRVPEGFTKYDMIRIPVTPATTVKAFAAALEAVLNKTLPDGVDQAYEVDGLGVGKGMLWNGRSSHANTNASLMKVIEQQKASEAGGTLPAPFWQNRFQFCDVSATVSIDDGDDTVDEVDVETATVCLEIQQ

[3] = target: AMP-activated protein kinase, AMPK (Homo sapiens) (UniProt P54646+O43741+P54619+Q9UGJ0+Q9Y478+Q13131+Q9UGI9); experiment: AMP-dependent Kinase enzyme assay. An in vitro enzyme assay that detects ADP turnover that is directly proportional to AMPK activity. This uses naive AMPK that is activated during the assay with MK-8722; format: functional; conditions: 30 µM
[4] = target: Sialic acid-binding Ig-like lectin 9 (Homo sapiens) (UniProt Q9Y336); experiment: Hs-Siglec9 ALPHAscreen SOP 20170721; conditions: 10 µM
Trypanosoma cruzi = experiment: Trypanosoma cruzi phosphomannomutase and mannose-1-phosphate guanylyltransferase assay; format: functional; conditions: 10 µM
[5] = target: T2, Arginase-2, mitochondrial (Homo sapiens) (UniProt P78540); experiment: in vitro enzyme assay to detect the production of urea directly proportional to the activity of Arginase II; format: functional; conditions: 33.3 µM; further: in the data most compounds retested in dose-response had high values
T2 sequence (whole entry): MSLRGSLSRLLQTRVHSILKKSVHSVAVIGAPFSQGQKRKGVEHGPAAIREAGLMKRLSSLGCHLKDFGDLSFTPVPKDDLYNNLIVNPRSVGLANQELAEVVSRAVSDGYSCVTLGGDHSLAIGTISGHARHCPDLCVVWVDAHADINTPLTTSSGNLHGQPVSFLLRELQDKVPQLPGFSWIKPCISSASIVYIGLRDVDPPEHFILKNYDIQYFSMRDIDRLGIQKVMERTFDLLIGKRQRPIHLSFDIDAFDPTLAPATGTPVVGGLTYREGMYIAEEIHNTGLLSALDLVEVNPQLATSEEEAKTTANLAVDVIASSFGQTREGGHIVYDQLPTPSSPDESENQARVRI

[6] = target: T3, Proteasome subunit beta (Trypanosoma cruzi) (UniProt O96673); experiment: Trypanosoma cruzi proteasome chymotrypsin-like activity (TcProtChymo) assay.; further: in the data most compounds retested in dose-response had high values; format: functional; conditions: 9.37 µM
T3 sequence (whole entry): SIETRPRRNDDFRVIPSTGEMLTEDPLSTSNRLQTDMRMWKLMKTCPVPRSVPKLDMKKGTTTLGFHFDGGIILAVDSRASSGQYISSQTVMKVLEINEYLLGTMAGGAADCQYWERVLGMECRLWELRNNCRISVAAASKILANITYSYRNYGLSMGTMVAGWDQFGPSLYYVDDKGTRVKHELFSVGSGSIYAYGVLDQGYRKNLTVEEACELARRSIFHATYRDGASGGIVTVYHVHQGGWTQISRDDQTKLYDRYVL

Homo sapiens = organism: Homo sapiens; experiment: To identify inhibition of the IFN signalling (Jak-Stat) pathway via expression of an eGFP reporter gene under the control of an IFN-stimulated response element (ISRE) containing MxA promoter.; format: functional; conditions: 30 µM
[7] = target: T4, Tyrosyl-tRNA synthetase, putative (Trypanosoma cruzi (strain CL Brener)) (UniProt Q4DSP6); experiment: Trypanosoma cruzi tyrosyl tRNA synthetase (TcYRS) _High Tyrosine SOP; format: functional; conditions: 30 µM; further: in the data most compounds retested in dose-response had high values
T4 sequence (whole entry): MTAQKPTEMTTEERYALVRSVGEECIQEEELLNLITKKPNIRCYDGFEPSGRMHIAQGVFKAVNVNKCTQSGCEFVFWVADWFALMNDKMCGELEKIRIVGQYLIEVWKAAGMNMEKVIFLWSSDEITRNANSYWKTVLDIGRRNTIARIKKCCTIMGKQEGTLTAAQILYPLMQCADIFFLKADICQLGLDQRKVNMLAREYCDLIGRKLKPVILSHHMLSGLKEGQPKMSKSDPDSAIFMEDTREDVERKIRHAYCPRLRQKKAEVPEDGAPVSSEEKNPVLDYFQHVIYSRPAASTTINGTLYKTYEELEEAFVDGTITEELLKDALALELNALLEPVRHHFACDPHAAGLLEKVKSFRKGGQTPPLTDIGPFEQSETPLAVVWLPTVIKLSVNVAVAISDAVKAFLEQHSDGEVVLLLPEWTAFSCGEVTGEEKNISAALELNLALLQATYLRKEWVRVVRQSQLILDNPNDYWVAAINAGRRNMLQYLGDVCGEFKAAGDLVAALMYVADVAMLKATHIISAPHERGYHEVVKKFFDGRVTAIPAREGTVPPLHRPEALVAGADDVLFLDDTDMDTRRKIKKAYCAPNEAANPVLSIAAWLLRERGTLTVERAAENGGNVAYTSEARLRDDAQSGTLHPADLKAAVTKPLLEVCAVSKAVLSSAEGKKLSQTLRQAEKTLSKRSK

[8] = target: T4, Tyrosyl-tRNA synthetase, putative (Trypanosoma cruzi (strain CL Brener)); experiment: Trypanosoma cruzi tyrosyl tRNA synthetase (TcYRS) SOP; format: functional; conditions: 30 µM
[9] = target: Chromo domain-containing protein 1 (Saccharomyces cerevisiae (strain ATCC 204508 / S288c) (Baker's yeast)) (UniProt P32657); experiment: ScCHD-1 Enzyme Inhibition Assay; format: functional; conditions: 30 µM; further: in the data most compounds retested in dose-response had high values
Sequence of Chromo domain-containing protein 1 (Saccharomyces cerevisiae (strain ATCC 204508 / S288c) (Baker's yeast)) (P32657 whole entry, the tested form may be a part): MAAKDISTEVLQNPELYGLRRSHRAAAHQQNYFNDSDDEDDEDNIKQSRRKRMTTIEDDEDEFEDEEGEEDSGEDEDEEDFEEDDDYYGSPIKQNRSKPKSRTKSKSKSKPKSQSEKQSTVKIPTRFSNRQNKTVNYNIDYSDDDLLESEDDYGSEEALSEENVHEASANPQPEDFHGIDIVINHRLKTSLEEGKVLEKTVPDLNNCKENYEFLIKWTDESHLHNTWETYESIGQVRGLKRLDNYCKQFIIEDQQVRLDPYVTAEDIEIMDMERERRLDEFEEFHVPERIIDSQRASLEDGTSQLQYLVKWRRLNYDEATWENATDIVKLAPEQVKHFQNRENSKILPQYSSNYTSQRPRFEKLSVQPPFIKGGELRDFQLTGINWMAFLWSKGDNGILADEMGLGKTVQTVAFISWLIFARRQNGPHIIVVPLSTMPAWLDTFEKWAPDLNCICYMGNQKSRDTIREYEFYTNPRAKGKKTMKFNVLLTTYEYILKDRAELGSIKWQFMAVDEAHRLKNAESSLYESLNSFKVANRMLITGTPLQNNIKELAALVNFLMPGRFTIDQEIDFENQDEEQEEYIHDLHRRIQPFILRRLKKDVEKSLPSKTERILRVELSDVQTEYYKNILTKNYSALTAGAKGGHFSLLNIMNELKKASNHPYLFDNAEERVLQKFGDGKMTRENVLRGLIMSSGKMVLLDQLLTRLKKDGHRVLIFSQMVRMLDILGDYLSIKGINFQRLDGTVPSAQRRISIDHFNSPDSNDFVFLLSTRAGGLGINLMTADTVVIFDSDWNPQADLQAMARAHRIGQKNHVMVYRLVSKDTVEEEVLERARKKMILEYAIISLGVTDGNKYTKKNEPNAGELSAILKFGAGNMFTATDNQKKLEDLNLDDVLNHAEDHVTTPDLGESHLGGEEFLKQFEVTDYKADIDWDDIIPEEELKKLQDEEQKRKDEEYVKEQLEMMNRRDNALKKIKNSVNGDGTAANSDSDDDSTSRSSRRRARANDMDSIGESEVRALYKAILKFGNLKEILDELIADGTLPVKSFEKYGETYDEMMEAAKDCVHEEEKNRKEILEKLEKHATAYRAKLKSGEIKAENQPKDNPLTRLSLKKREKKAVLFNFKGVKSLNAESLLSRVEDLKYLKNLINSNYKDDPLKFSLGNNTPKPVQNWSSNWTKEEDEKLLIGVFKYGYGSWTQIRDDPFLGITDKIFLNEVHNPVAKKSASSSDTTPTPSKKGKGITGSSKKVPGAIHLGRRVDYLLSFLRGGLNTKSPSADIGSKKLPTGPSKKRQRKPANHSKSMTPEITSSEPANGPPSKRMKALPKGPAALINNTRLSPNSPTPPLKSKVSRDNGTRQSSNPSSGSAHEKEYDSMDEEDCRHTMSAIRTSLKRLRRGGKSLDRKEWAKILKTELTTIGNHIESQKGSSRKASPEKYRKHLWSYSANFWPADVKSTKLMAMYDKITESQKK

Sequence of Sialic acid-binding Ig-like lectin 9 (Homo sapiens) (Q9Y336 whole entry): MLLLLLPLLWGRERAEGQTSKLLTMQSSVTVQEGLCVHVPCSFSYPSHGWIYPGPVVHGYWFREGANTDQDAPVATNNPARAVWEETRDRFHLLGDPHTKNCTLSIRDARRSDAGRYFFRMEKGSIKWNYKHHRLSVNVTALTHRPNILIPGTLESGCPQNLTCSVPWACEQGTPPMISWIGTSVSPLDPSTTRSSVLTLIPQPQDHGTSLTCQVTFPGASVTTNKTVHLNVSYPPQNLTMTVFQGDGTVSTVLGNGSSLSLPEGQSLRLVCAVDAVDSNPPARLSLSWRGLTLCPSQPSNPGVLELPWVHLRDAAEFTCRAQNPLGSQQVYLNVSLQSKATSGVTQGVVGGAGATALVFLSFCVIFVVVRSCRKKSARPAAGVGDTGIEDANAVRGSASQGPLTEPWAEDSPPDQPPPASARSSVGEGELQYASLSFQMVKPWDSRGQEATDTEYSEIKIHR
Sequence of Protein translocase subunit SecA (Escherichia coli (strain K12)) (P10408 whole entry): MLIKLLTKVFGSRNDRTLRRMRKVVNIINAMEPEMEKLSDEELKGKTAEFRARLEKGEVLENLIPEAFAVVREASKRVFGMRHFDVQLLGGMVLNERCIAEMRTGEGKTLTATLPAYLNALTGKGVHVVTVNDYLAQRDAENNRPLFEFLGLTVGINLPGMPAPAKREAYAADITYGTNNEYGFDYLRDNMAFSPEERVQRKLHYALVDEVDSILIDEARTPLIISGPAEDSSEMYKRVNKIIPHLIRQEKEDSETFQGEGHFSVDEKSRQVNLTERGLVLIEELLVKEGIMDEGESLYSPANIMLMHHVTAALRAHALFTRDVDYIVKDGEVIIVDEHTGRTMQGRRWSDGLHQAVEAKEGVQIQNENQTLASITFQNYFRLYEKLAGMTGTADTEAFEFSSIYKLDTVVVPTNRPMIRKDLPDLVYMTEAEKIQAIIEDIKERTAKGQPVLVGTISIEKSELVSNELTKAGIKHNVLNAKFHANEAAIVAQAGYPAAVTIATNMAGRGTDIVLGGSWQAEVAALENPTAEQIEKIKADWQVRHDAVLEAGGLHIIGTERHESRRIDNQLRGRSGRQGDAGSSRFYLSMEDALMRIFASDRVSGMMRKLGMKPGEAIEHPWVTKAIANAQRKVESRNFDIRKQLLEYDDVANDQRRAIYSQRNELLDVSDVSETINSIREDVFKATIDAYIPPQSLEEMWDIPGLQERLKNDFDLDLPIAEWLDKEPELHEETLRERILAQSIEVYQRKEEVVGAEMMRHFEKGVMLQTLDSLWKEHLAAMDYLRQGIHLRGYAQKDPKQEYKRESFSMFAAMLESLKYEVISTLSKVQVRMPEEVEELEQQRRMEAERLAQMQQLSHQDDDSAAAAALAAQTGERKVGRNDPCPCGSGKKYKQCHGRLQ

Row | SMILES | Percent Effect [1] [%] | Percent Effect [2] [%] | Percent Effect [3] [%] | Percent Effect [4] [%] | Percent Effect (Trypanosoma cruzi) [%] | Percent Effect [5] [%] | Percent Effect [6] [%] | Percent Effect (Homo sapiens) [%] | Percent Effect [7] [%] | Percent Effect [8] [%] | Percent Effect [9] [%]
1 | CCCc1nc(C)cc(N2CCC3(CCC(=O)N(CCOC)C3)CC2)n1 | -4.76 | 10.8 | -6.4 | -1.18 | -0.489 | -0.744 | 10.9 | -7.21 | 4.3 | 13.6 | -3.56
2 | CC(C)(C)NC(=O)NC(=O)CNC(C)(C)c1ccc2c(c1)OCCO2 | -5.89 | 13.5 | -6.92 | 1.3 | 0.472 | -4.01 | 6.67 | 11.6 | 4.43 | 13.6 | -5.2
3 | CCc1csc(C2CCCN(C(=O)c3ccc(OC)nn3)C2)n1 (stereo unspecified) | -6.61 | 7.79 | -35.3 | 12.8 | 0.187 | -0.356 | 4.73 | 14.5 | 7.77 | 14.6 | -7.71
4 | CC(C)c1ccc(C(C)NC(=O)N2CCC(n3cncn3)CC2)cc1 (stereo unspecified) | -4.08 | 10.1 | -2.45 | 13.7 | -3.87 | 0 | 5.49 | 13.3 | 3.45 | 8.86 | -3.06
5 | O=C(c1ccc(F)cc1)N1CCN2C[C@H](OCc3ccccn3)C[C@H]2C1 | -5.08 | 8.11 | 5.44 | -1.47 | -2.83 | 1.59 | 20.7 | -8.06 | 7.57 | 12.8 | 1.66
6 | CC1CCc2nc(O)c(C(=O)NCc3cccc(F)c3)cc2C1 (stereo unspecified) | -3.85 | -12 | 11.6 | 0.168 | -3.54 | -5.46 | 4.99 | 9.92 | -1.06 | 0 | -2.98

— ChEMBL document CHEMBL3988442, “University of Dundee, Small-Polar-MMV Screening Library” (2021)
